# Assay results from PubChem BioAssay (Tox21).
# Calls of active or inactive are those of the source. Calls follow the shape of the dose curve; as a rule, active = well fitted curve in the direction sought with a large enough effect in the repeat runs; inconclusive = weak or mixed curves; inactive = flat fitted curve, though single readings scatter.
# Assay: qHTS assay to test for compound auto fluorescence at 590 nm (red) in HepG2 cells (AID 720674)
# Details: HepG2 autofluorescence, red 540/590 nm, 1 h; series mostly up to 91.3 µM
# Excerpt: U.S. Tox21 Program National Center for Advancing Translational Sciences [NCATS] NIH Chemical Genomics Center [NCGC] U.S. Environmental Protection Agency [EPA] National Institutes of Environmental Health Sciences [NIEHS] National Toxicology Program [NTP] U.S. Food and Drug Administration [FDA] Tox21 Assay Overview: Compound auto fluorescence often interferes with screening of the compound library against various biological targets and signaling pathways. Some of these compounds may have fluorophoric properties. Such properties may interfere with the assay outputs resulting in false positives and/or negatives. To decrease such complications and ensure the compound activities are relevant in terms of biological response, the Tox21 10K compound library was screened for auto fluorescence. From the fluorophores used as reporter signals in our screening assays, the auto fluorescence equivalencies of compounds against three fluorophores have been evaluated: Triamterene, Fluorescein and Rose Bengal sodium for blue, green and red fluorescence, respectively. The fluorescence intensities were measured using Excitation/Emission wavelengths at 405/460nm, 485/535nm and 540/590nm for blue, green and red labels, respectively. This assay includes the red fluorescence data.
# Tox21 Assay Protocol Summary: 2,000 HepG2 cells in 5 uL of culture medium (MEM containing 10% FBS) per well were dispensed into black wall/clear bottom 1536-well plates using a Multidrop Combi Dispenser (ThermoFisher Scientific, Waltham, MA). The assay plates were incubated overnight at 37 C to allow cell attachment to the well bottom, followed by the transfer of 23 nL compound or DMSO vehicle by a pintool work station (Kalypsys , San Diego, CA). After the assay plates were incubated for 1 hr at 37 C and 5% CO2, fluorescence intensities in the assay plates were measured by an Envision (PerkinElmer, Shelton, CT) plate reader using three labels for measuring blue, green and red fluorescence at […] 460, 535 and 590 nm respectively.
row,Structure (SMILES),outcome
1,CN(C)c1ccc(N(C)C)cc1,inactive
2,CC(C)=CCOc1c2occc2cc2ccc(=O)oc12,inactive
3,CC1C(=O)C[C@]2(C(C)C)C[C@H]12 (stereo not given in full),inactive
4,CC(Cl)Cl,inactive
5,OC(c1ccc(Cl)cc1)(c1ccc(Cl)cc1)c1cccnc1,inactive
6,CN1C(=O)NC(=O)C(C)(C2=CCCCC2)C1=O (stereo not given),inactive
7,CCOC(=O)C(Cl)C(C)=O (stereo not given),inactive
8,[O-][Cl+]O,inactive
9,CC(C)(Cl)[N+](=O)[O-],inactive
10,C/C(=C\c1ccccc1)[N+](=O)[O-],inactive
11,CCCCCC[N+](=O)[O-],inactive
12,N#Cc1cc(I)c(O)c(I)c1,inactive
13,O=C1CN=C(c2ccccc2)c2cc(Cl)ccc2N1CC1CC1,inactive
14,CCOP(O)OCC,inactive
15,Cc1ccc2ccccc2c1,inactive
16,COCCOCCO,inactive
17,COC(=O)C(Br)CBr (stereo not given),inactive
18,C=CCCl,inactive
19,Oc1ccc(Cl)c(Cl)c1Cl,inactive
20,C(=NC1CCCCC1)=NC1CCCCC1,inactive

row,Structure (SMILES),outcome
1,C[N+](C)(C)CCCl,inactive
2,CC(C)N(C(=O)COc1nnc(C(F)(F)F)s1)c1ccc(F)cc1,inactive
3,c1ccc(C2CC2)c(OCC2=NCCN2)c1,inactive
4,Nc1ccc(N=Nc2ccc(-c3ccc(N=Nc4c(S(=O)(=O)O)cc5cc(S(=O)(=O)O)c(N=Nc6ccccc6)c(O)c5c4N)cc3)cc2)c(N)c1,inactive
5,[CH3][Sn]([CH3])([Cl])[Cl],inactive
6,O=[N+]([O-])c1ccccc1CCl,inactive
7,COP(=S)(Oc1cc(Cl)c(Br)cc1Cl)c1ccccc1 (stereo not given),inactive
8,CC(Cl)C(C)Cl (stereo not given),inactive
9,CC(C)O.CC(C)O.OCCN(CCO)CCO.OCCN(CCO)CCO.[Ti],inactive
10,COC(=O)C(C)N(C(=O)Cc1ccccc1)c1c(C)cccc1C (stereo not given),inactive
11,NC(=O)C(Cl)(Cl)Cl,inactive
12,O=C(CBr)OCc1ccccc1,inactive
13,COC(=O)c1cncn1C(C)c1ccccc1 (stereo not given),inactive
14,O=S1(=O)OC(c2cc(Br)c(O)c(Br)c2)(c2cc(Br)c(O)c(Br)c2)c2ccccc21,inactive
15,C/C=C/C=O,inactive
16,COc1ccc(-c2ccccc2)cc1NNC(=O)OC(C)C,inactive
17,C=CC(=O)OCCCCO,inactive
18,CC(=O)CCC(C)=O,inactive
19,c1ccc(CN2CCNCC2)cc1,inactive
20,O=Cc1ccc2c(c1)OCO2,inactive
